Here are results for 17 molecules from PubChem BioAssay (NCATS).

The structures appear in SMILES notation. Records with an inconclusive call do not appear. The source made the active and inactive calls. The call rests on the fitted dose curve; in most records, active means well fitted curve in the direction sought with a large enough effect; inconclusive means small, poorly fitted or top-dose-only effect, or another doubt; inactive means no such curve, though single readings can be large; an effect the other way counts as inactive or inconclusive.

A short description of test [1]: qHTS of pediatric cancer cell lines to identify multiple opportunities for drug repurposing: Confirmatory screen for U-2 OS cells (AID 1347122). Further: nearly all actives have a fitted effect of over 65% in size. Further: potency means the concentration at half of the fitted maximal effect. The essentials:
(§1)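 Cells (500-1,000/well) in growth media were settled 5 h at 37 degrees C, then given compounds for 48 h. Viability was read as CellTiter-Glo luminescence. Primary runs used MIPE at 11 points (0.78 nM-46 µM) and NPC at 8 points (0.59 nM-46 µM); follow-ups used 11 points.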
For orientation: qHTS replaces the single test concentration by a dilution series.

Test [2] can be described thus: qHTS of pediatric cancer cell lines to identify multiple opportunities for drug repurposing: Confirmatory screen for Rh18 cells (AID 1347125). Further: nearly all actives have a fitted effect of over 55% in size. Further: potency means the concentration at half of the fitted maximal effect. The method in brief:
as §1

Test [3] is described as follows: qHTS of pediatric cancer cell lines to identify multiple opportunities for drug repurposing: Confirmatory screen for Rh30 cells (AID 1347126). Further: nearly all actives have a fitted effect of over 55% in size. Further: potency means the concentration at half of the fitted maximal effect. The method in brief: as §1
A short description of test [4]: qHTS of pediatric cancer cell lines to identify multiple opportunities for drug repurposing: Confirmatory screen for Saos-2 cells (AID 1347127). Further: nearly all actives have a fitted effect of over 60% in size. Further: potency means the concentration at half of the fitted maximal effect. The essentials:
as §1

Test [5] is described as follows: qHTS of pediatric cancer cell lines to identify multiple opportunities for drug repurposing: Confirmatory screen for OHS-50 cells (AID 1347128).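 Further: compound exposure lasted 48 h at 37 degrees C; nearly all actives have a fitted effect of over 55% in size.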 Further: potency means the concentration at half of the fitted maximal effect. The method in brief:
as §1

Test [6] is described as follows: qHTS of pediatric cancer cell lines to identify multiple opportunities for drug repurposing: Confirmatory screen for SK-N-SH cells (AID 1347129).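 Further: cells exposed to compound for 48 h before viability read; nearly all actives have a fitted effect of over 60% in size.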 Further: potency means the concentration at half of the fitted maximal effect. The essentials: as §1
For test [7], the system named is Zika virus NS2B-NS3 protease. Nature of the test: Primary screen GU AMC qHTS for Zika virus inhibitors (AID 1347154). Further: nearly all actives have a fitted effect of over 70% in size. Further: potency means the concentration at half of the fitted maximal effect. The essentials: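 Unlinked Zika NS2B hydrophilic domain/NS3 protease domain noncovalent complex (25 nM final) in 10 mM Tris-HCl pH 8.0, 0.01% Tween 20, with AMC peptide substrate. Fluorescence (ex 340, em 450 nm) change over 15 min, room temperature; percent inhibition fitted to 4-parameter Hill equation.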

A short description of test [8]: qHTS of pediatric cancer cell lines to identify multiple opportunities for drug repurposing: Confirmatory screen for RD cells (AID 1347124).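 Further: cells exposed to compound for 48 h before viability readout; nearly all actives have a fitted effect of over 65% in size.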 Further: potency means the concentration at half of the fitted maximal effect. The essentials: as §1
Test [9] is described as follows: qHTS of pediatric cancer cell lines to identify multiple opportunities for drug repurposing: Confirmatory screen for control Hh wild type fibroblast cells (AID 1347121). Further: nearly all actives have a fitted effect of over 70% in size. The essentials: as §1
In test [10] the test system is Zika virus NS2B-NS3 protease (unlinked complex). The test can be described thus: Primary screen GU Rhodamine qHTS for Zika virus inhibitors: Unlinked NS2B-NS3 protease assay (AID 1347159). Further: nearly all actives have a fitted effect of over 60% in size. The method in brief: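 In dose–response format, inhibition of unlinked protease (25 nM) was measured with 1.5 microM bis-peptide Rhodamine110 substrate. Aprotinin served as the intraplate control.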

In test [11] the test system is Zika virus NS2B-NS3 protease (linked construct). The test can be described thus: Primary screen NINDS Rhodamine qHTS for Zika virus inhibitors (AID 1347160). Further: nearly all actives have a fitted effect of over 55% in size. The method in brief:
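Each compound, titrated, sat 15 min with 25 nM linked protease before 1.5 microM Rhodamine110 substrate went in. Fluorescence gain over the next 15 min, in pH 8.0 Tris with Tween 20, gave Hill-fitted curves.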

The target of a further test is Furin (Homo sapiens) (UniProt P09958). The test can be described thus: Furin counterscreen qHTS for Zika virus inhibitors (AID 1347149). Further: nearly all actives have a fitted effect of over 70% in size. Further: potency means the concentration at half of the fitted maximal effect. The method in brief:
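Counterscreen measures cleavage of 2 microM BOC-RVRR-AMC, below its ~15 microM Km, by 5 nM full-length human furin at pH 7.0 after a 15-min compound preincubation. Inhibition derives from the 15-min fluorescence increase at 37C.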
(In general: The purpose of a counterscreen is to sort out artefacts and off-target activity.)

Test [12] relates to Zika virus NS2B-NS3 protease (unlinked). The test can be described thus: Optimization of GU AMC qHTS for Zika virus inhibitors: Unlinked NS2B-NS3 protease assay (AID 1347151). Further: series mostly up to about 52 µM; nearly all actives have a fitted effect of over 80% in size. The essentials: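 Noncovalent NS2B hydrophilic domain–NS3 protease complex (25 nM final) in 10 mM Tris-HCl pH 8.0, 0.01% Tween 20; AMC substrate, room temperature 15 min (~20% conversion); fluorescence change normalized, 4-parameter Hill fit.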

Test [13] relates to Zika virus NS2B-NS3 protease (linked). The test can be described thus: 384 well plate NINDS AMC confirmatory qHTS for Zika virus inhibitors (AID 1347163). Further: potency means the concentration at half of the fitted maximal effect; nearly all actives have a fitted effect of over 50% in size. The following applies: Recombinant NS2B-NS3 protease, Ac-VKTGKR-AMC fluorescence. The method in brief:
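Enzyme (5, 30 or 60 nM final) first met test compounds for ~15 min. The AMC-tagged peptide Ac-VKTGKR-AMC followed at 30 microM. Fluorescence was then recorded at 25 min and scaled against no-enzyme and no-inhibitor wells.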

Test [14] can be described thus: Confirmatory screen NINDS Rhodamine qHTS for Zika virus inhibitors (AID 1347161). Further: potency means the concentration at half of the fitted maximal effect; nearly all actives have a fitted effect of over 60% in size. The method in brief: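 In 10 mM Tris-HCl pH 8.0 containing 0.01% Tween 20, linked NS2B-NS3 protease (25 nM final) is exposed to test compounds for 15 min. Cleavage of 1.5 microM Rhodamine110 substrate is tracked by fluorescence over 15 min.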

Sequence of Furin (Homo sapiens) (P09958 whole entry, looked up): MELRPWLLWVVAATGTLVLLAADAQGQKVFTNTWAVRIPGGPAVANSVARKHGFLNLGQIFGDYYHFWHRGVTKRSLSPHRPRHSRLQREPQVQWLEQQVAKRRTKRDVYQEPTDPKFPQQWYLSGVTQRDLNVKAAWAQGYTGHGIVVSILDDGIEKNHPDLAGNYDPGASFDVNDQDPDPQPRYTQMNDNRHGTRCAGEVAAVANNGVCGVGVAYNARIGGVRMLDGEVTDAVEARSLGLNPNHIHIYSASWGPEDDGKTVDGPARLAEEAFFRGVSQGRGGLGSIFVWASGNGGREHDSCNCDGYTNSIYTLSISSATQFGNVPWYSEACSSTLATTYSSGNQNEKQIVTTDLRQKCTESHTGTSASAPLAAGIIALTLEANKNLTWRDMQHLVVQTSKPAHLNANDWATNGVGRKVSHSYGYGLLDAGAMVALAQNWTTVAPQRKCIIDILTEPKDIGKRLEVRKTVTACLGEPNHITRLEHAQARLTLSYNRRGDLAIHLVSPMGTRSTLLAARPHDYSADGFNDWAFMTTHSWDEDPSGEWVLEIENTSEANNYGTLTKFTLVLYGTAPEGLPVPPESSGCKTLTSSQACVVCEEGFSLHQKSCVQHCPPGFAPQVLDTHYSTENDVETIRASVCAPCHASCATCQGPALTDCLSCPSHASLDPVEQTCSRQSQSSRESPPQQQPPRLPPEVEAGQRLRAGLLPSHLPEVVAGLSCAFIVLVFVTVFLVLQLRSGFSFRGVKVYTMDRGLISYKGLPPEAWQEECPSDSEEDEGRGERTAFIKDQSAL

In the case of `CC1(C)CCC[C@@]2(C)[C@@H]1CC[C@@]1(C)OC(=O)C[C@H]21`, the Potency result in test [1], in [2], in [4], in test [5], in [6] and in test [7] was “inactive” throughout. Also, the Potency in [3] is 18.5 nM (active).

`CC(C)(C(=O)NCC(F)(F)C(F)(F)F)C(=O)N[C@@H]1C(=O)Nc2ccccc2-c2ccccc21`: the Potency result in [1], in [8], in test [2], in [3], in test [4] and in [5] was “inactive” throughout. Also, in [7], the Potency result was “inactive”.

For the molecule `COc1ccc2c(Oc3ccc(NC(=O)c4c(C)n(CC(C)(C)O)n(-c5ccccc5)c4=O)cc3F)ccnc2c1`, the Potency entry in test [9], in [8], in [4], in [7], in test [10] and in test [11] was “inactive” throughout.

On to `CO[C@H]1C(=O)[C@]2(C)[C@@H](OC)C[C@H]3OC[C@@]3(OC(C)=O)[C@H]2[C@H](OC(=O)c2ccccc2)[C@]2(O)C[C@H](OC(=O)[C@H](O)[C@@H](NC(=O)OC(C)(C)C)c3ccccc3)C(C)=C1C2(C)C`, for which the values for the Potency in test [1], in test [4] and in test [5] were 18.5 nM (active), 14.7 nM (active) and 16.5 nM (active), respectively. The Potency result in [3] and in test [7] was “inactive” each time.

With `CC(=O)O[C@]1(C(C)=O)CC[C@@H]2[C@@H]3C[C@H](C)C4=CC(=O)CC[C@]4(C)[C@H]3CC[C@@]21C`, the Potency result in test [1], in [8], in test [4], in [5], in [6] and in [7] was “inactive” in each case.

With `O=C(NCc1ccncc1)C12C[C@H]3C[C@@H](C1)CC(c1ccc(Cl)cc1)(C3)C2`, the Potency was 26100 nM (active) in [1], 16500 nM (active) in [4] and 13100 nM (active) in [5]. The Potency result in [2], in test [6] and in test [7] was “inactive” in each case.

Regarding `O=c1cc(-c2ccc(O)cc2)oc2cc(O)cc(O)c12`, the Potency entry in test [1], in test [8], in test [4], in test [6] and in test [7] was “inactive” throughout.

Regarding `Nc1ncnc2c1ncn2[C@@H]1O[C@@H](CO)[C@H](O)[C@H]1O`, the Potency result in test [1], in test [8], in test [2], in test [3], in [4] and in [5] was “inactive” in each case. Moreover, the Potency entry in test [6] and in [7] was “inactive” in each case.

`COc1ccc(-c2nc(N3CCOCC3)c3sc(CN(C)c4ncc(C(=O)NO)cn4)cc3n2)cn1`: the Potency in test [1] is 522 nM (active); in [8], 2330 nM (active); in test [2], 1170 nM (active); in [3] it was 4140 nM (active); in test [6], 5900 nM (active).

For the molecule `CO[C@H]1C[C@@H]2CC[C@@H](C)[C@@](O)(O2)C(=O)C(=O)N2CCCC[C@@H]2C(=O)O[C@H]([C@H](C)C[C@@H]2CC[C@H](OP(C)(C)=O)[C@H](OC)C2)CC(=O)[C@H](C)C=C(C)[C@@H](O)[C@@H](OC)C(=O)[C@H](C)C[C@H](C)C=CC=CC=C1C`, the Potency is 14700 nM (active) in [1] and 18500 nM (active) in test [3]. Besides, the Potency result in test [2], in test [6] and in test [7] was “inactive” each time.

Take `Oc1ccc(C2CCN(c3ccnc4ccccc34)CC2)cc1O`: the Potency is 2930 nM (active) in test [1], 928 nM (active) in test [8] and 20900 nM (active) in [6]. The Potency entry in test [2] and in test [4] was “inactive” throughout.

For the molecule `CC(=O)Nc1ccc([C@H](C)C(=O)Nc2ncc(C(C)C)s2)cc1`, the Potency was 1470 nM (active) in [1]; 7370 nM (active) in test [8]; 2080 nM (active) in test [3]; 5220 nM (active) in test [4]; 7370 nM (active) in test [5]; 6620 nM (active) in test [6]. The Potency in test [13] is 112000 nM (active). Besides, the Potency result (with Furin (Homo sapiens); in test [12]; in test [7]; in [10]; in test [11]) was “inactive” in each case.

Consider `O=C1c2ccccc2-[n+]2ccc3c([nH]c4ccccc43)c21`, for which the Potency in test [1] is 1170 nM (active); in [8], 1650 nM (active); in test [2] it was 2330 nM (active); in test [3], 2930 nM (active); in test [4], 928 nM (active); in test [5] it was 1650 nM (active). Also, the Potency entry in [6] and in [7] was “inactive” in each case.

Turning to `O=C1C(Cl)=C(NCCN2CCOCC2)C(=O)c2ncccc21`, the Potency in [1] is 1650 nM (active); in test [8], 1170 nM (active); in test [2], 3290 nM (active); in test [3], 7370 nM (active); in test [4] it was 1170 nM (active); in test [6] it was 7430 nM (active). Besides, in test [7], the Potency result is “inactive”.

Regarding `CO[C@H]1C[C@@H]2CC[C@@H](C)[C@@](O)(O2)C(=O)C(=O)N2CCCC[C@@H]2C(=O)O[C@H]([C@H](C)C[C@@H]2CC[C@H](OCCO)[C@H](OC)C2)CC(=O)[C@H](C)C=C(C)[C@@H](O)[C@@H](OC)C(=O)[C@H](C)C[C@H](C)C=CC=CC=C1C`, the Potency entry in [9], in [8], in [2], in [3], in test [6] and in test [7] was “inactive” in each case.

Consider `CC=C(C)C(=O)O[C@H]1C(C)=C[C@]23C(=O)[C@@H](C=C(CO)[C@@H](O)[C@]12O)[C@H]1[C@@H](C[C@H]3C)C1(C)C`, for which the Potency in test [1] is 23.3 nM (active). The Potency entry in test [8], in test [2], in test [6] and in [7] was “inactive” each time.

As to `Cc1cc(OCCCc2c(C(=O)O)n(Cc3cccnc3)c3c(-c4c(COc5ccc(N6CCN([S+](C)(=O)[O-])CC6)cc5)nn(C)c4C)cccc23)cc(C)c1Cl`, the Potency in [1] was 2610 nM (active); with Furin (Homo sapiens), 21500 nM (active); in test [7] it was 21500 nM (active); in test [14], 3110 nM (active); in test [13], 31600 nM (active). Moreover, the Potency entry in test [6] is “inactive”.
